“And” between values parts separate entries of the source, which are not always exact repeats. Equal entries are not always repeated. The panel holds about 79,000 compounds, 15% with a hit somewhere; the sample as a whole holds those more often. A structure can be active in one record and inactive in another. The source made the active and inactive calls. Cut-off read from the data, not from the text of the source: active = growth inhibition above about 70%; inactive = the rest. Where a SMILES comes first, the peptide text is derived from it. The star is where a group is joined. Fmoc = O=C(OCC1c2ccccc2-c2ccccc21)*; Boc = CC(C)(C)OC(=O)*; OtBu = CC(C)(C)O*

Assay [1] can be described thus: NCI Yeast Anticancer Drug Screen. Data for the rad50 strain (AID 155).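 Note: 0% = growth of vehicle-only cultures of the same strain.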 The following applies: S. cerevisiae rad50 strain growth inhibition; at 50.0 µM; stronger effect = higher value. Put shortly: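 Compounds were tested on a yeast strain with an engineered DNA damage repair alteration; the reported value is growth inhibition normalised to vehicle treatment.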
The nature of assay [2]: NCI Yeast Anticancer Drug Screen. Data for the mec2-1 strain (AID 157). The note with it: S. cerevisiae mec2-1 strain, at 50.0 µM, stronger effect = higher value. The essentials:
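Compounds were applied to mec2-1 yeast cells. Their growth was then compared with that of vehicle-treated cultures to give growth inhibition.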

Assay [3] can be described thus: NCI Yeast Anticancer Drug Screen. Data for the sgs1 mgt1 strain (AID 161).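 Note: 0% = growth of cultures given vehicle only.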 The note with it: S. cerevisiae sgs1 mgt1 strain, at 50.0 µM, stronger effect = higher value. Put shortly: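 This yeast growth screen uses a strain with defined DNA-repair lesions; compound-treated growth is compared with vehicle-treated growth.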
Assay [4] is described as follows: NCI Yeast Anticancer Drug Screen. Data for the cln2 rad14 strain (AID 165).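 Note: 0% = growth equal to vehicle treated cultures.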 The note with it: S. cerevisiae cln2 rad14 strain, at 50.0 µM, stronger effect = higher value. Put shortly:
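Strain: cln2 rad14 yeast, altered in cell cycle control and DNA damage repair. Read-out: growth inhibition vs vehicle.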

Assay [5] in a line: NCI Yeast Anticancer Drug Screen. Data for the bub3 strain (AID 167). The following applies: S. cerevisiae bub3 mutant strain, at 50.0 µM, stronger effect = higher value. The essentials:
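Growth of a checkpoint-deficient yeast mutant is measured after compound exposure. Values represent inhibition relative to vehicle.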

Assay [6] can be described thus: NCI Yeast Anticancer Drug Screen. Data for the mlh1 rad18 strain (AID 175). The note with it: S. cerevisiae mlh1 rad18 strain growth inhibition; at 50.0 µM; stronger effect = higher value. Put shortly:
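A repair-deficient yeast strain is exposed to test compound, and growth is scored relative to vehicle-treated controls.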

For `CC(=O)OCCN(CCOC(C)=O)C(C)=O`, the growth inhibition in assay [1] is 22.6% (inactive) and -2.1% (inactive); in assay [2], 5.7% (inactive) and 8.4% (inactive); in assay [3], 19.1% (inactive) and 0.4% (inactive); in assay [4] it was 7.3% (inactive) and -18.9% (inactive); in assay [5] it was -1.45% (inactive) and -10.7% (inactive); in assay [6], 17.9% (inactive) and -3.75% (inactive).

Take `CCOC(=O)C(N)Cc1ccc(O)cc1` (stereo not given): the growth inhibition in assay [1] was 16% (inactive) and 0.4% (inactive); in assay [2], 8.05% (inactive) and 6.55% (inactive); in assay [3], -0.85% (inactive) and -11.8% (inactive); in assay [4], 6.25% (inactive) and -19.6% (inactive); in assay [5] it was 10.7% (inactive) and 1.75% (inactive); in assay [6] it was 23.4% (inactive) and -1.7% (inactive).

With `CC(=O)NC(C(=O)O)=C(C)C`, the growth inhibition in assay [1] is -9.2% (inactive) and 18% (inactive); in assay [2], -7.55% (inactive) and -6.25% (inactive); in assay [3], -1.45% (inactive) and 13.9% (inactive); in assay [4] it was -16.9% (inactive) and 16.8% (inactive); in assay [5] it was 7.95% (inactive) and 2.25% (inactive); in assay [6], -5.2% (inactive) and 27.9% (inactive).

Regarding `O=C(O)c1cc([N+](=O)[O-])c2c(c1)P(=O)(O)c1cc(C(=O)O)cc([N+](=O)[O-])c1O2`, the growth inhibition was 19.9% (inactive) and 10.8% (inactive) in assay [1]; -1.35% (inactive) and 3.05% (inactive) in assay [2]; 7.65% (inactive) and 4.55% (inactive) in assay [3]; 5.9% (inactive) and 4.05% (inactive) in assay [4]; -0.6% (inactive) and -2.1% (inactive) in assay [5]; 13.7% (inactive) and 7.85% (inactive) in assay [6].

Regarding `S=C(S)NCCNC(=S)S.[Cu+2]`, the growth inhibition was 1.15% (inactive) and 27.4% (inactive) in assay [1]; -8.7% (inactive) and -11.9% (inactive) in assay [2]; -0.6% (inactive) and 6.45% (inactive) in assay [3]; -41.2% (inactive) and -56.4% (inactive) in assay [4]; -18.2% (inactive) and -14.6% (inactive) in assay [5]; 5.3% (inactive) and -15.5% (inactive) in assay [6].

Regarding `CC(C)(C)OC(=O)CCC(NC(=O)OCC1c2ccccc2-c2ccccc21)C(=O)NC(Cc1c[nH]c2ccccc12)C(=O)NC(CCCCNC(=O)OC(C)(C)C)C(=O)N1CCCC1C(=O)NCC(N)=O` (stereo not given) (Fmoc-E(OtBu)WK(Boc)PG-NH2; configuration not given here), the growth inhibition was -24.2% (inactive) and -27.9% (inactive) in assay [1]; -23.1% (inactive) and -22.1% (inactive) in assay [2]; -12.7% (inactive) and -17% (inactive) in assay [3]; 5.7% (inactive) and 12.8% (inactive) in assay [4]; -16.6% (inactive) and -4.35% (inactive) in assay [5]; -17.8% (inactive) and -22.2% (inactive) in assay [6].

On to `Nc1nc(N)c2ncn(C3OC(CO)C(OC4OC(CO)C(O)C(O)C4O)C(O)C3O)c2n1` (stereo not given), for which the growth inhibition in assay [1] is -0.55% (inactive) and -12.2% (inactive); in assay [2], 12.8% (inactive) and 7.45% (inactive); in assay [3], 2.45% (inactive) and -27.6% (inactive); in assay [4] it was -2.65% (inactive) and -19.2% (inactive); in assay [5] it was 1.8% (inactive) and -17.8% (inactive); in assay [6], 22.3% (inactive) and -10.3% (inactive).

Consider `CC(C)(C)OC(=O)N1CCCC1C(=O)O` (stereo not given), for which the growth inhibition is -2% (inactive) and 4.9% (inactive) in assay [1]; -22.3% (inactive) and 2.55% (inactive) in assay [2]; 3.05% (inactive) and 3.8% (inactive) in assay [3]; 6.05% (inactive) and -24.8% (inactive) in assay [4]; 11.6% (inactive) and -5.25% (inactive) in assay [5]; 2.45% (inactive) and 4.55% (inactive) in assay [6].

With `Nc1cccc2cc(S(=O)(=O)O)ccc12`, the growth inhibition was 10.6% (inactive) and -6.9% (inactive) in assay [1]; 22.9% (inactive) and -9.85% (inactive) in assay [2]; -24.9% (inactive) and -1.25% (inactive) in assay [3]; -2.75% (inactive) and -50.2% (inactive) in assay [4]; -1.65% (inactive) and -11.9% (inactive) in assay [5]; -5.5% (inactive) and -35.7% (inactive) in assay [6].

For `OC/C=C/c1ccccc1`, the growth inhibition in assay [1] is 5.7% (inactive) and 14.7% (inactive); in assay [2], 6.7% (inactive) and -3.15% (inactive); in assay [3], 12.1% (inactive) and -16.6% (inactive); in assay [4], 10.1% (inactive) and -2.55% (inactive); in assay [5], 2.65% (inactive) and 12.1% (inactive); in assay [6] it was 14.7% (inactive) and -8.85% (inactive).

Regarding `CC(Br)C(=O)NC(Cc1ccccc1)C(=O)O` (stereo not given), the growth inhibition is 2.65% (inactive) and -4.15% (inactive) and -18.5% (inactive) in assay [1]; -18.9% (inactive) and 0.65% (inactive) and -20.2% (inactive) in assay [2]; -11.8% (inactive) and 3% (inactive) in assay [3]; 16.8% (inactive) and -25.6% (inactive) in assay [4]; -17.5% (inactive) and 8.15% (inactive) in assay [5]; 25.4% (inactive) and 5.95% (inactive) and -9.85% (inactive) in assay [6].

`CC(Cc1ccccc1)NC(=O)c1ccccc1` (stereo not given): the growth inhibition was 18.2% (inactive) and 5.45% (inactive) in assay [1]; 3.3% (inactive) and -1.1% (inactive) in assay [2]; -19.9% (inactive) and -2.25% (inactive) in assay [3]; -93.5% (inactive) and -7.65% (inactive) in assay [4]; -14.9% (inactive) and 2.45% (inactive) in assay [5]; 7.4% (inactive) and -5.3% (inactive) in assay [6].

On to `Cc1ccc(C(C)CCCO)cc1` (stereo not given), for which the growth inhibition in assay [1] was -11.6% (inactive) and 6.8% (inactive); in assay [2], -15.4% (inactive) and -21.8% (inactive); in assay [3], -16.8% (inactive) and -6.55% (inactive); in assay [4], -6.55% (inactive) and -2.3% (inactive); in assay [5] it was -22.2% (inactive) and -6.35% (inactive); in assay [6], -23.9% (inactive) and -25.9% (inactive).

Consider `CCCCNC(=S)NCCCC`, for which the growth inhibition was -6.45% (inactive) and -1.4% (inactive) in assay [1]; 9.9% (inactive) and 8% (inactive) in assay [2]; -11% (inactive) and 19.2% (inactive) in assay [3]; -32% (inactive) and -17.5% (inactive) in assay [4]; 1.15% (inactive) and -4.35% (inactive) in assay [5]; -2.4% (inactive) and 17.3% (inactive) in assay [6].

In the case of `C[N+](C)(C)c1ncnc2c1ncn2C1CC(O)C(CO)O1` (stereo not given), the growth inhibition in assay [1] is 21.2% (inactive) and -23.1% (inactive); in assay [2], 8.45% (inactive) and 7% (inactive); in assay [3], 15.7% (inactive) and -2.85% (inactive); in assay [4] it was 3.1% (inactive) and -6.45% (inactive); in assay [5], -33% (inactive) and 10.6% (inactive); in assay [6] it was 7.55% (inactive) and 8.6% (inactive).

Regarding `COc1ccc2c(c1)CCC1C[C@@H]3C[C@]21C=CC3=O` (stereo not given in full), the growth inhibition is 11.8% (inactive) and -3.5% (inactive) in assay [1]; -11.8% (inactive) and -6.75% (inactive) in assay [2]; 0.75% (inactive) and 14.9% (inactive) in assay [3]; 9.6% (inactive) and 8.05% (inactive) in assay [4]; 24% (inactive) and 19.4% (inactive) in assay [5]; 5.15% (inactive) and 11.7% (inactive) in assay [6].

On to `O=C(O)c1cccnc1`, for which the growth inhibition in assay [1] is 18.2% (inactive) and 13.2% (inactive); in assay [2] it was 5.35% (inactive) and -7.8% (inactive); in assay [3], -4.15% (inactive) and -10% (inactive); in assay [4] it was 2.65% (inactive) and -2.6% (inactive); in assay [5] it was 5.65% (inactive) and -0.1% (inactive); in assay [6], 18.5% (inactive) and 16.7% (inactive).

Turning to `Cn1cc(NC(=O)c2cc(NC(=O)c3cc(NC=O)cn3C)cn2C)cc1C(=O)NCCC(=N)N`, the growth inhibition was 5.1% (inactive) and 89.8% (active) in assay [1]; 6.75% (inactive) and 91.5% (active) in assay [2]; -2.2% (inactive) and 91.7% (active) in assay [3]; 22.9% (inactive) and 88.5% (active) in assay [4]; -1.75% (inactive) and 91.3% (active) in assay [5]; 12.9% (inactive) and 90% (active) in assay [6].

In the case of `COc1ccc(-c2nc(SC3OC(COC(C)=O)C(OC(C)=O)C(OC(C)=O)C3OC(C)=O)n(C3OC(COC(C)=O)C(OC(C)=O)C(OC(C)=O)C3OC(C)=O)c(=O)c2C#N)cc1` (stereo not given), the growth inhibition in assay [1] is 11.2% (inactive) and -3.9% (inactive); in assay [2], 8.85% (inactive) and -1% (inactive); in assay [3], 22.4% (inactive) and 18.1% (inactive); in assay [4], -6.15% (inactive) and -19.5% (inactive); in assay [5] it was 3.35% (inactive) and 14.9% (inactive); in assay [6] it was -12.7% (inactive) and -3.55% (inactive).

In the case of `O=C(O)CC(NC(=O)OCc1ccccc1)C(=O)O` (stereo not given), the growth inhibition in assay [1] is -30.5% (inactive) and -21.3% (inactive); in assay [2] it was -16.4% (inactive) and 9.65% (inactive); in assay [3], -6.2% (inactive) and 0.8% (inactive); in assay [4] it was 16.5% (inactive) and -33.6% (inactive); in assay [5] it was 1.55% (inactive) and 4.65% (inactive); in assay [6], -8.75% (inactive) and -16.1% (inactive).

Values taken from PubChem BioAssay (NCI).
